Screening results as filed in PubChem BioAssay.
ALR inh: inhibitors of human sulfhydryl oxidase ALR. AID 485317. inhibition, % (concentration not given with the values). purified ALR, DTT oxidation, H2O2 HRP-luminol luminescence. P55789. 3.8% of 290,000 active;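 active = mean replicate inhibition above about 79%, with every replicate also reaching it, limit read from the data; inconclusive = only one of the two criteria met; inactive = mean below limit and not every replicate reaching it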
Yeast superoxide: yeast age-related superoxide inhibition as caloric restriction mimetic; S. cerevisiae aged cells, superoxide DHE fluorescence; stronger effect = lower value; superoxide response (% of plate mean), % at 10 µM; 0.18% of 330,000 active;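 active = superoxide response under a set limit, about three screen SD below normal, cut at about 65% in these data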;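 also: yeast aged for seven days with compound at 30 °C before DHE staining; 100% = average MFI of all compound-treated wells on the plate with controls excluded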
NRP1-CendR mod: NRP-1/CendR interaction modulation; FAM-RPARPAR peptide binding to NRP-1, fluorescence polarization; AID 602438; 0.85% of 360,000 active; inhibition, % at 25 µM;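 active = inhibition or corrected inhibition above about 18%, plus a signal ratio from 0.5 to 1.5, limit read from the data, passing the limit was not always enough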
A3G deaminase: blocks human APOBEC3G single-stranded DNA deamination; 0.28% of 330,000 active; recombinant A3G, ssDNA deamination FAM/TAMRA fluorescence; Q9HC16; inhibition, % at 20 µM; AID 493012;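 active = inhibition of at least 40% at 20 µM, with no more than 30% in the related APOBEC3A deaminase screen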;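 also: plate controls were DMSO wells with A3G for no effect and wells lacking A3G enzyme for full effect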
Target sequence (Q9HC16 whole entry, looked up): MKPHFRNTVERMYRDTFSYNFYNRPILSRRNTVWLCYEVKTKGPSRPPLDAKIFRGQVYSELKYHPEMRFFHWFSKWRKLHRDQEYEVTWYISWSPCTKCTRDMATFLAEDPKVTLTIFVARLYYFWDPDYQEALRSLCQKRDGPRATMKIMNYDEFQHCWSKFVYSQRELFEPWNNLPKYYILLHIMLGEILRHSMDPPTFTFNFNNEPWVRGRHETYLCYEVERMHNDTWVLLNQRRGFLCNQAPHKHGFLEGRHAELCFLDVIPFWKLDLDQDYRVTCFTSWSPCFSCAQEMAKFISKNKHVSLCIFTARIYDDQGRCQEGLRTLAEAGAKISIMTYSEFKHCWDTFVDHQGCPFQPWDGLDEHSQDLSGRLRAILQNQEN
PfM18AAP inh: blocks P. falciparum M18 aspartyl aminopeptidase; recombinant PfM18AAP, H-Glu-NHMec fluorogenic cleavage; inhibition, % at 7.35 µM; 1.2% of 290,000 active;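 active = inhibition above the campaign mean inhibition over all tested compounds plus 3 SD, cut at about 28% in these data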;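 also: 0% = plate median of test compound wells and 100% = 2 mM ZnCl2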
A3A deaminase: blocks human APOBEC3A ssDNA deamination; P31941; recombinant A3A, FAM/TAMRA ssDNA deamination fluorescence; inhibition, % at 20 µM; 0.41% of 330,000 active;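 active = at least 40% inhibition at 20 µM here, with at most 30% in a related deaminase screen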;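 also: plate controls were A3A with DMSO for no effect and wells lacking A3A enzyme for full effect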
Target sequence (P31941 whole entry, looked up): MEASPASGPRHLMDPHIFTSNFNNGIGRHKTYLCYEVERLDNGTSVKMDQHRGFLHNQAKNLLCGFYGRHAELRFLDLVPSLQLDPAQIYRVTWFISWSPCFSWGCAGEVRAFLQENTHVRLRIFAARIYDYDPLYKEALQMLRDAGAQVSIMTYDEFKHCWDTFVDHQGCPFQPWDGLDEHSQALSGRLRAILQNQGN
* hit, by the source's call; ? = inconclusive; nt = no result given. A selection: hits, their analogues and other compounds. The true share with any hit is near 5.2%.

SMILES	ALR inh	Yeast superoxide	NRP1-CendR mod	A3G deaminase	PfM18AAP inh	A3A deaminase
Cc1ccc(N2C(=O)CSC2c2ccccn2)cc1Cl (stereo not given)	98.8*	86.9	4.8	0.7	-11.0	3.5
Cc1ccccc1C(=O)NCCCn1ccnc1	-2.2	109.5	1.3	-6.0	-1.6	-1.9
Cc1cc(C(=O)CCl)c(C)n1CCc1ccccc1	96.1*	97.1	nt	-9.2	1.4	-3.3
CCn1c(SCC(=O)Nc2ccccc2)nnc1-c1cccs1	-2.1	111.9	-2.6	-1.8	-4.5	2.1
O=C(CC(=O)Nc1ccc(Br)cc1)Nc1ccc(Br)cc1	-79.8	107.8	-0.3	-6.9	-2.5	-5.8
S=C(Nc1ccc(Cl)cc1Cl)NC1CCN(Cc2ccccc2)CC1	nt	104.2	-7.5	-6.1	3.1	-4.8
O=S1(=O)NC(=NCCOCCO)c2ccccc21	-2.3	108.1	6.0	-4.8	-1.7	0.8
CN(C)c1ncnc2c1ncn2C1CCCO1 (stereo not given)	nt	nt	26.2*	nt	nt	nt
COc1ccc(C(=O)c2ccc(N3CCOCC3)c([N+](=O)[O-])c2)cc1	-3.0	92.9	4.4	-3.9	1.8	-1.4
O=C(/C=C/c1ccccc1)N/C(=C/c1ccccc1)C(=O)N1CCCCC1	15.2	89.8	-18.3	-0.9	-14.9	0.6
CC(C)c1nc(SCC(=O)Nc2nc3c(s2)CCCC3)c2ccccc2n1	98.3*	110.1	-5.1	-5.7	-6.3	-2.3
CCOC(=O)C1(C)C=C(Nc2ccc(OC)cc2)C(=O)N1c1ccc(OC)cc1 (stereo not given)	-5.5	98.7	-1.6	-5.0	-0.3	-2.0
CCCCOc1ccc(CSC2=NCCN2)cc1[N+](=O)[O-]	99.7*	108.6	18.5	-9.0	2.4	4.7
CCOc1ccc(/C=C/C(=O)c2ccccc2)cc1	22.1	98.3	-4.1	-3.5	2.0	3.9
CN(C)S(=O)(=O)c1cccc(NC(=S)Nc2ccc(Cl)cc2Cl)c1	98.6*	105.0	-2.6	-4.5	-0.6	-0.6
O=C(CNc1ccccc1)N/N=C/c1c[nH]c2ccccc12	89.2*	105.0	-2.7	-1.4	1.0	0.2
COc1cccc(/C=C/C(=O)OCC(=O)c2ccc(Br)cc2)c1	nt	nt	18.4*	nt	nt	nt
COc1ccccc1NC(=O)C1=C(C)Nc2nnnn2C1c1cc(Br)ccc1OC (stereo not given)	nt	97.2	-12.5	-9.6	-0.4	-2.8
Cc1c(NC(=O)COC(=O)C2(c3ccc(F)cc3)CCCC2)c(=O)n(-c2ccccc2)n1C	15.7	144.9	22.2*	-5.3	2.3	-1.3
O=[N+]([O-])c1ccc(CSC2=NCCS2)cc1	98.7*	106.8	1.1	-6.8	4.4	-8.6
COCC(C)n1c(SCC(=O)Nc2ccc3c(c2)OCCO3)nc2ccccc2c1=O (stereo not given)	-5.1	111.9	22.1*	-4.9	nt	1.7
COc1ccc(N(C(=O)C(C)C)S(=O)(=O)c2cccc3cccnc23)cc1	-0.2	93.7	-0.8	-8.4	-1.3	-2.0
C=C[C@H]1CN2CC[C@H]1C[C@@H]2[C@@H](O)c1ccnc2ccc(OC)cc12	4.0	100.1	4.6	-5.0	nt	-2.8
O=[N+]([O-])c1cccc(S(=O)(=O)N/N=C/c2ccc(O)cc2)c1	93.1*	120.2	-13.5	-1.1	7.8	-0.1
CCOC(=O)c1c(Cl)c(C)nn1-c1nc(OC)cc(OC)n1	-12.9	104.8	-14.0	-6.0	-5.9	-4.6
SMILES	ALR inh	Yeast superoxide	NRP1-CendR mod	A3G deaminase	PfM18AAP inh	A3A deaminase
Cc1nc2sccn2c(=O)c1S(=O)(=O)N1CCN(c2ccc(F)cc2)CC1	95.0*	87.5	-3.8	-2.3	0.2	3.1
CCN(CCO)Cc1cc(=O)oc2cc3c(cc12)CCC3	87.2*	112.3	2.4	-3.5	0.3	-1.0
COc1ccc(Nc2nc(OC)nc(OC)n2)cc1	14.1	104.8	5.3	2.5	-11.4	0.9
COc1cc(/C=N/Nc2nc(=O)[nH]nc2C)cc(OC)c1O	93.2*	95.6	-51.2	5.2	18.5	1.8
CCN(C(=O)COC(=O)c1cc2c(s1)CCCCC2)C1CCS(=O)(=O)C1 (stereo not given)	-0.9	96.0	4.9	-7.0	0.1	0.2
COc1ccc(C(CC(=O)O)NC(C)=O)cc1OC (stereo not given)	2.9	118.9	2.8	2.5	4.9	-5.4
O=C(Nc1ccc(Nc2ccccc2)cc1)c1ccccc1	89.9*	106.6	nt	-10.2	nt	-5.5
C/C(CCC1CC(C)OC1=O)=N/Nc1nc(-c2ccccc2)cs1 (stereo not given)	98.5*	105.7	-11.6	-11.3	15.3	-6.1
Cc1ccc2cccc(NC3OC(=O)c4ccccc43)c2n1 (stereo not given)	-2.1	114.5	4.6	-0.7	28.5*	1.0
Cc1c(OCC(=O)N[C@@H](Cc2ccccc2)C(=O)O)ccc2c3c(c(=O)oc12)CCC3	4.6	103.5	-3.2	-7.6	-2.0	-3.6
CCC(C)NC(=O)CS(=O)(=O)Cc1nc(-c2cccc(OC)c2)oc1C (stereo not given)	99.2*	91.5	17.5	-3.2	3.9	14.8
Cc1c(NC(=O)Cn2nc(C(F)(F)F)c3c2CCCC3)c(=O)n(-c2ccccc2)n1C	-4.1	105.1	22.7*	0.0	-2.7	-0.1
COc1ccc(S(=O)(=O)Nc2ccc(NC(C)=O)cc2)cc1OC	-23.6	119.2	-2.6	-9.5	-0.2	-2.6
Cc1cc(-c2nnc(CCC(=O)NC(Cc3ccccc3)c3ccccc3)o2)no1 (stereo not given)	-4.1	103.8	-10.3	-3.9	1.4	-2.2
CCc1c(C)nc(SCC(=O)NNC(=O)Cc2ccc(OC)cc2)[nH]c1=O	0.1	101.5	-2.1	-1.6	29.0*	5.0
O=C(NCCc1cccnc1)C1CCC(=O)N(CCc2cccc(F)c2)C1 (stereo not given)	-10.1	89.6	15.8	-0.3	-3.1	3.0
O=C(COC(=O)CSc1ccc(F)cc1)NC1CC1	nt	nt	-13.3	nt	nt	nt
Cc1ccc(N=CC2=C(O)CC(C)(C)CC2=O)nc1	-3.6	105.2	24.1*	-3.3	-12.9	-7.7
CC(C)(C)NC(=O)C(Cc1ccccc1)N1C(=O)c2ccccc2C1=O (stereo not given)	-17.4	99.6	-3.3	-2.7	4.0	1.7
C[C@H]1COC(=O)[C@@H](Cc2ccc(F)cc2)C/C=C\C[C@H](CC(=O)NCCO)C(=O)N1	-3.9	120.8	17.9	-2.2	nt	0.9
